Results from the supplement of paper PMC8728848.
This is one part of a sample in which the strongest signals are shown more often than they occur.

B1: CLL-1 (Homo sapiens) (protein)
chain: MWIDFFTYSSMSEEVTYADLQFQNSSEMEKIPEIGKFGEKAPPAPSHVWRPAALFLTLLCLLLLIGLGVLASMFHVTLKIEMKKMNKLQNISEELQRNISLQLMSNMNISNKIRNLSTTLQTIATKLCRELYSKEQEHKCKPCPRRWIWHKDSCYFLSDDVQTWQESKMACAAQNASLLKINNKNALEFIKSQSRSYDYWLGLSPEEDSTRGMRVDNIINSSAWVIRNAPDLNNMYCGYINRLYVQYYHCTYKKRMICEKMANPVQLGSTYFREA
B2: Surfactant Protein D (Human); Neck + Carbohydrate Recognition Domain (NCRD) (Homo sapiens) (protein)
chain: MLLFLLSALVLLTQPLGYLEAEMKTYSHRTMPSACTLVMCSSVESGLPGRDRDGREGPRGEKGDPGLPGAAGQAGMPGQAGPVGPKGDNGSVGEPGPKGDTGPSGPPGPPGVPGPAGREGALGKQGNIGPQGKPGPKGEAGPKGEVGAPGMQGSAGARGLAGPKGERGVPGERGVPGNTGAAGSAGAMGPQGSPGARGPPGLKGDKGIPGDKGAKGESGLPDVASLRQQVEALQGQVQHLQAAFSQYKKVELFPNGQSVGEKIFKTAQFVKPFTEAQLLCTQAGGQLASPRSAAENAALQQLVVAKNEAAFLSMTDSKTEGKFTYPTGESLVYSNWAPGEPNDDGGSADCVEIFTNGKWNDRACGAKRLVVCEF

Experiments:
Experiment in all cases: glycan array binding signal (z-score within array); higher = stronger binding
[1] = molecular target: Fuc(a1-2)[GalNAc(a1-3)]Gal(b1-4)Glc; conditions: glycan notation: IUPAC condensed, linker removed
Method in brief: (§1)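 Arrays were curated from the Consortium for Functional Glycomics database, 3228 in total, and kept only where the protein sequence was available. Binding is expressed as a within-array Z-score. This score was averaged across arrays of the same protein sequence at different concentrations or buffers and across linkers, and negative values can be read as non-binding.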

[2] = molecular target: Gal(b1-3)GalNAc(b1-4)Gal(b1-4)Glc; conditions: glycan notation: IUPAC condensed, linker removed
Method in brief: as §1

[3] = molecular target: Gal(b1-4)GlcNAc(b1-3)Gal(b1-4)[Fuc(a1-3)]GlcNAc(b1-3)Gal(b1-4)[Fuc(a1-3)]GlcNAc; conditions: glycan notation: IUPAC condensed, linker removed
Method in brief: as §1

[4] = molecular target: Gal(b1-4)GlcNAc(b1-3)GalNAc; conditions: glycan notation: IUPAC condensed, linker removed
Method in brief: as §1

Gal3S6S(b1-4)GlcNAc6S = conditions: glycan notation: IUPAC condensed, linker removed
Method in brief: as §1

Glc(a1-4)Glc = conditions: glycan notation: IUPAC condensed, linker removed
Method in brief: as §1

GlcNAc(b1-3)GalNAc = conditions: glycan notation: IUPAC condensed, linker removed
Method in brief: as §1

[5] = molecular target: GlcNAc(b1-3)[GlcNAc(b1-6)]GalNAc; conditions: glycan notation: IUPAC condensed, linker removed
Method in brief: as §1

[6] = molecular target: GlcNAc(b1-4)[GlcNAc(b1-6)]GalNAc; conditions: glycan notation: IUPAC condensed, linker removed
Method in brief: as §1

[7] = molecular target: Neu5Ac(a2-3)Gal(b1-3)[Fuc(a1-4)]GlcNAc; conditions: glycan notation: IUPAC condensed, linker removed
Method in brief: as §1

[8] = molecular target: Neu5Ac(a2-3)Gal(b1-4)GlcNAc; conditions: glycan notation: IUPAC condensed, linker removed
Method in brief: as §1

[9] = molecular target: Neu5Ac(a2-3)Gal(b1-4)GlcNAc(b1-3)Gal(b1-4)GlcNAc(b1-3)Gal(b1-4)GlcNAc; conditions: glycan notation: IUPAC condensed, linker removed
Method in brief: as §1

[10] = molecular target: Neu5Ac(a2-3)Gal(b1-4)[Fuc(a1-3)]GlcNAc6S; conditions: glycan notation: IUPAC condensed, linker removed
Method in brief: as §1

[11] = molecular target: Neu5Ac9Ac(a2-6)Gal(b1-4)GlcNAc; conditions: glycan notation: IUPAC condensed, linker removed
Method in brief: as §1

[12] = molecular target: Neu5Gc(a2-6)Gal(b1-4)GlcNAc; conditions: glycan notation: IUPAC condensed, linker removed
Method in brief: as §1

[13] = molecular target: Fuc(a1-2)[Gal(a1-4)]Gal(b1-4)GlcNAc; conditions: glycan notation: IUPAC condensed, linker removed; mutation: E347A
Method in brief: as §1

[14] = molecular target: Fuc(a1-3)[GalNAc(b1-4)]GlcNAc; conditions: glycan notation: IUPAC condensed, linker removed; mutation: E347A
Method in brief: as §1

Gal(a1-3)Gal(b1-4)GlcNAc = conditions: glycan notation: IUPAC condensed, linker removed; mutation: E347A
Method in brief: as §1

Gal(a1-3)GalNAc = conditions: glycan notation: IUPAC condensed, linker removed; mutation: E347A
Method in brief: as §1

Gal(a1-6)Glc = conditions: glycan notation: IUPAC condensed, linker removed; mutation: E347A
Method in brief: as §1

Gal(b1-2)Gal = conditions: glycan notation: IUPAC condensed, linker removed; mutation: E347A
Method in brief: as §1

[15] = molecular target: Gal(b1-3)GlcNAc(b1-3)Gal(b1-4)GlcNAc; conditions: glycan notation: IUPAC condensed, linker removed; mutation: E347A
Method in brief: as §1

[16] = molecular target: Gal(b1-3)[GlcNAc(b1-6)]GalNAc; conditions: glycan notation: IUPAC condensed, linker removed; mutation: E347A
Method in brief: as §1

[17] = molecular target: Gal(b1-3)[Neu5Ac(a2-6)]GlcNAc(b1-6)Gal(b1-4)Glc; conditions: glycan notation: IUPAC condensed, linker removed; mutation: E347A
Method in brief: as §1

[18] = molecular target: Gal(b1-4)GlcNAc(a1-6)Gal(b1-4)GlcNAc; conditions: glycan notation: IUPAC condensed, linker removed; mutation: E347A
Method in brief: as §1

[19] = molecular target: Gal(b1-4)GlcNAc(b1-3)Gal(b1-4)GlcNAc; conditions: glycan notation: IUPAC condensed, linker removed; mutation: E347A
Method in brief: as §1

[20] = molecular target: Gal(b1-4)GlcNAc(b1-6)Gal(b1-4)GlcNAc; conditions: glycan notation: IUPAC condensed, linker removed; mutation: E347A
Method in brief: as §1

GlcNAc(b1-3)Gal = conditions: glycan notation: IUPAC condensed, linker removed; mutation: E347A
Method in brief: as §1

GlcNAc3Prop(b1-4)GlcNAc = conditions: glycan notation: IUPAC condensed, linker removed; mutation: E347A
Method in brief: as §1

Man(a1-2)Man(a1-3)Man = conditions: glycan notation: IUPAC condensed, linker removed; mutation: E347A
Method in brief: as §1

[21] = molecular target: Man(a1-2)Man(a1-3)[Man(a1-2)Man(a1-6)]Man; conditions: glycan notation: IUPAC condensed, linker removed; mutation: E347A
Method in brief: as §1

[22] = molecular target: Man(a1-2)Man(a1-3)[Man(a1-2)Man(a1-6)]Man(a1-6)[Man(a1-2)Man(a1-2)Man(a1-3)]Man; conditions: glycan notation: IUPAC condensed, linker removed; mutation: E347A
Method in brief: as §1

[23] = molecular target: Man(a1-2)Man(a1-3)[Man(a1-6)]Man(a1-6)[Man(a1-2)Man(a1-3)]Man(b1-4)GlcNAc(b1-4)GlcNAc; conditions: glycan notation: IUPAC condensed, linker removed; mutation: E347A
Method in brief: as §1

[24] = molecular target: Man(a1-2)Man(a1-6)[Man(a1-3)]Man(a1-6)[Man(a1-2)Man(a1-2)Man(a1-3)]Man; conditions: glycan notation: IUPAC condensed, linker removed; mutation: E347A
Method in brief: as §1

[25] = molecular target: Man(a1-3)[Man(a1-6)]Man(a1-6)[Man(a1-2)Man(a1-3)]Man(b1-4)GlcNAc(b1-4)GlcNAc; conditions: glycan notation: IUPAC condensed, linker removed; mutation: E347A
Method in brief: as §1

[26] = molecular target: Man(a1-3)[Man(a1-6)]Man(a1-6)[Man(a1-3)]Man(b1-4)GlcNAc(b1-4)GlcNAc; conditions: glycan notation: IUPAC condensed, linker removed; mutation: E347A
Method in brief: as §1

[27] = molecular target: Neu5Ac(a2-3)Gal(b1-3)GlcNAc; conditions: glycan notation: IUPAC condensed, linker removed; mutation: E347A
Method in brief: as §1

[28] = molecular target: Neu5Ac(a2-3)Gal6S(b1-4)[Fuc(a1-3)]GlcNAc; conditions: glycan notation: IUPAC condensed, linker removed; mutation: E347A
Method in brief: as §1

[29] = molecular target: Neu5Gc(a2-3)Gal(b1-3)GlcNAc; conditions: glycan notation: IUPAC condensed, linker removed; mutation: E347A
Method in brief: as §1

Binder | glycan array binding signal (z-score) [1] | glycan array binding signal (z-score) [2] | glycan array binding signal (z-score) [3] | glycan array binding signal (z-score) [4] | glycan array binding signal (z-score) (Gal3S6S(b1-4)GlcNAc6S) | glycan array binding signal (z-score) (Glc(a1-4)Glc) | glycan array binding signal (z-score) (GlcNAc(b1-3)GalNAc) | glycan array binding signal (z-score) [5] | glycan array binding signal (z-score) [6] | glycan array binding signal (z-score) [7] | glycan array binding signal (z-score) [8] | glycan array binding signal (z-score) [9] | glycan array binding signal (z-score) [10] | glycan array binding signal (z-score) [11] | glycan array binding signal (z-score) [12] | glycan array binding signal (z-score) [13] | glycan array binding signal (z-score) [14] | glycan array binding signal (z-score) (Gal(a1-3)Gal(b1-4)GlcNAc) | glycan array binding signal (z-score) (Gal(a1-3)GalNAc) | glycan array binding signal (z-score) (Gal(a1-6)Glc) | glycan array binding signal (z-score) (Gal(b1-2)Gal) | glycan array binding signal (z-score) [15] | glycan array binding signal (z-score) [16] | glycan array binding signal (z-score) [17] | glycan array binding signal (z-score) [18] | glycan array binding signal (z-score) [19] | glycan array binding signal (z-score) ([4]; mutation: E347A) | glycan array binding signal (z-score) [20] | glycan array binding signal (z-score) (GlcNAc(b1-3)Gal) | glycan array binding signal (z-score) (GlcNAc3Prop(b1-4)GlcNAc) | glycan array binding signal (z-score) (Man(a1-2)Man(a1-3)Man) | glycan array binding signal (z-score) [21] | glycan array binding signal (z-score) [22] | glycan array binding signal (z-score) [23] | glycan array binding signal (z-score) [24] | glycan array binding signal (z-score) [25] | glycan array binding signal (z-score) [26] | glycan array binding signal (z-score) [27] | glycan array binding signal (z-score) [28] | glycan array binding signal (z-score) [29]
B1 | -0.065 | -0.279 | -0.107 | -0.238 | 3.91 | 1 | -0.228 | -0.19 | -0.247 | 1.22 | -0.14 | 2.45 | -0.15 | -0.216 | -0.231 | – | – | – | – | – | – | – | – | – | – | – | – | – | – | – | – | – | – | – | – | – | – | – | – | –
B2 | – | – | – | – | – | – | – | – | – | – | – | – | – | – | – | -0.321 | -0.435 | -0.244 | -0.384 | -0.408 | -0.48 | -0.211 | -0.15 | -0.424 | -0.244 | 0.532 | -0.384 | -0.317 | -0.071 | -0.18 | 1.58 | 6.34 | -0.461 | 10.1 | 5.19 | 10.2 | 0.008 | -0.335 | -0.255 | 0
